# Test results reported in the supplement of paper PMC8728848.
# Only a selection was taken, and the strongest signals are over-represented in it overall.
# B1: GS7807P-bth-537-23-537 (Bacteroides thetaiotaomicron) (protein)
# chain: NYENINSNPYEAPDLSADGYALGSAMNNLAGCVVSPDVNTAQFTDCLLGGPLGGYFADSNAGFTETISNFNPKDDWSRVFLKSDKIIPTLYSNLTQVKLVSQNTNDPVPYAIAQVIKVAAMHRVTDAFGPIPYSQIGANGEIATPYDSQEVTYNTFFDELNAAIATLNENSNEQLVPTADYIYKGDVKKWIRFANSLKLRLAIRIAYANPVKAQQMAEEAVNPANGGVIESNADNATWNYFETSQNPIYVATRYNQVQTSDHGGVPCLTGGDTHAAADIICYMNGYKDNRREKFFTKSEWAGQDYVGMRRGIVIPELKTTGHKYSGVNIAPTSPLYWMNAAEVAFLRAEGQAVFNFSMGGTAESFYNQGIRLSFEQWGADGVEDYLKDDVNKPTAYTDPAGTNTYQNALSNITIKWNDSADKEEKQERIIVQKWIANWQLGNEAWADFRRTGYPKLIPVKENKSGGVVDSEKGARRMPYPLDEFVSNKANVEYAIANYLHGADNMATDVWWASKK
# How the values were obtained:
# Experiment in all cases: glycan array binding signal (z-score within array); higher = stronger binding
# Conditions in all cases: glycan notation: IUPAC condensed, linker removed
# [1] = target: Fuc(a1-2)Gal(b1-3)GlcNAc(b1-3)Gal(b1-4)Glc
# In short: (§1)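 Columns mapping to the same glycan were averaged after glycan names were converted to IUPAC-condensed notation. The data come from 3228 arrays in the Consortium for Functional Glycomics database, limited to those with an available protein sequence. Binding is reported as a within-array Z-score averaged across arrays of one protein sequence and across linkers.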
# [2] = target: Fuc(a1-2)Gal(b1-3)GlcNAc(b1-3)[Fuc(a1-2)Gal(b1-3)GlcNAc(b1-6)]GalNAc
# In short: as §1
# [3] = target: Fuc(a1-2)Gal(b1-4)GlcNAc(b1-2)[Fuc(a1-2)Gal(b1-4)GlcNAc(b1-4)]Man(a1-3)[Fuc(a1-2)Gal(b1-4)GlcNAc(b1-2)Man(a1-6)]Man(b1-4)GlcNAc(b1-4)GlcNAc
# In short: as §1
# Fuc(a1-2)Gal6S(b1-4)Glc = target: Fuc(a1-2)Gal6S(b1-4)Glc
# In short: as §1
# [4] = target: Fuc(a1-2)[Gal(a1-3)]Gal(b1-3)GlcNAc(b1-6)GalNAc
# In short: as §1
# [5] = target: Fuc(a1-2)[Gal(a1-4)]Gal(b1-4)GlcNAc
# In short: as §1
# [6] = target: Fuc(a1-2)[GalNAc(a1-3)]Gal(b1-4)GlcNAc(b1-2)Man(a1-3)[Fuc(a1-2)[GalNAc(a1-3)]Gal(b1-4)GlcNAc(b1-2)Man(a1-6)]Man(b1-4)GlcNAc(b1-4)GlcNAc
# In short: as §1
# [7] = target: Fuc(a1-3)[GalNAc(b1-4)]GlcNAc
# In short: as §1
# Gal(a1-3)Gal(b1-3)GlcNAc = target: Gal(a1-3)Gal(b1-3)GlcNAc
# In short: as §1
# [8] = target: Gal(a1-3)Gal(b1-3)GlcNAc(b1-2)Man
# In short: as §1
# [9] = target: Gal(b1-3)GalNAc(b1-4)Gal(b1-4)Glc
# In short: as §1
# [10] = target: Gal(b1-3)GlcNAc(a1-6)Gal(b1-4)GlcNAc
# In short: as §1
# Gal(b1-3)GlcNAc(b1-2)Man = target: Gal(b1-3)GlcNAc(b1-2)Man
# In short: as §1
# [11] = target: Gal(b1-3)GlcNAc(b1-2)Man(a1-3)[Gal(b1-3)GlcNAc(b1-2)Man(a1-6)]Man(b1-4)GlcNAc(b1-4)[Fuc(a1-6)]GlcNAc
# In short: as §1
# [12] = target: Gal(b1-3)GlcNAc(b1-6)GalNAc
# In short: as §1
# [13] = target: Gal(b1-3)[Fuc(a1-4)]GlcNAc(b1-3)Gal(b1-3)[Fuc(a1-4)]GlcNAc
# In short: as §1
# [14] = target: Gal(b1-4)GlcNAc(b1-2)Man(a1-3)[GlcNAc(b1-2)Man(a1-6)]Man(b1-4)GlcNAc(b1-4)GlcNAc
# In short: as §1
# [15] = target: Gal(b1-4)GlcNAc(b1-2)[Gal(b1-4)GlcNAc(b1-6)]Man(a1-6)[Gal(b1-4)GlcNAc(b1-2)Man(a1-3)]Man(b1-4)GlcNAc(b1-4)[Fuc(a1-6)]GlcNAc
# In short: as §1
# [16] = target: Gal(b1-4)GlcNAc(b1-2)[Gal(b1-4)GlcNAc(b1-6)]Man(a1-6)[GlcNAc(b1-4)][Gal(b1-4)GlcNAc(b1-2)Man(a1-3)]Man(b1-4)GlcNAc(b1-4)GlcNAc
# In short: as §1
# [17] = target: Gal(b1-4)GlcNAc(b1-3)Gal(b1-4)GlcNAc(b1-3)Gal(b1-4)GlcNAc(b1-3)Gal(b1-4)GlcNAc(b1-3)Gal(b1-4)GlcNAc(b1-3)Gal(b1-4)GlcNAc(b1-2)Man(a1-3)[Gal(b1-4)GlcNAc(b1-3)Gal(b1-4)GlcNAc(b1-3)Gal(b1-4)GlcNAc(b1-3)Gal(b1-4)GlcNAc(b1-3)Gal(b1-4)GlcNAc(b1-3)Gal(b1-4)GlcNAc(b1-2)Man(a1-6)]Man(b1-4)GlcNAc(b1-4)GlcNAc
# In short: as §1
# [18] = target: Gal(b1-4)GlcNAc(b1-3)[Fuc(a1-3)GlcNAc(b1-6)]Gal(b1-4)Glc
# In short: as §1
# Gal3S6S(b1-4)GlcNAc = target: Gal3S6S(b1-4)GlcNAc
# In short: as §1
# Gal4S(b1-4)GlcNAc = target: Gal4S(b1-4)GlcNAc
# In short: as §1
# Gal6S(b1-4)Glc6S = target: Gal6S(b1-4)Glc6S
# In short: as §1
# Gal6S(b1-4)GlcNAc = target: Gal6S(b1-4)GlcNAc
# In short: as §1
# Gal6S(b1-4)GlcNAc6S = target: Gal6S(b1-4)GlcNAc6S
# In short: as §1
binder,measurement,setting,value
B1,glycan array binding signal (z-score),[1],-0.288
same,glycan array binding signal (z-score),[2],5.33
same,glycan array binding signal (z-score),[3],-0.271
same,glycan array binding signal (z-score),Fuc(a1-2)Gal6S(b1-4)Glc,0.294
same,glycan array binding signal (z-score),[4],2.94
same,glycan array binding signal (z-score),[5],-0.331
same,glycan array binding signal (z-score),[6],3.7
same,glycan array binding signal (z-score),[7],0.192
same,glycan array binding signal (z-score),Gal(a1-3)Gal(b1-3)GlcNAc,0.94
same,glycan array binding signal (z-score),[8],1.1
same,glycan array binding signal (z-score),[9],0.496
same,glycan array binding signal (z-score),[10],-0.173
same,glycan array binding signal (z-score),Gal(b1-3)GlcNAc(b1-2)Man,-0.221
same,glycan array binding signal (z-score),[11],2.17
same,glycan array binding signal (z-score),[12],1.42
same,glycan array binding signal (z-score),[13],-0.304
same,glycan array binding signal (z-score),[14],-0.348
same,glycan array binding signal (z-score),[15],-0.271
same,glycan array binding signal (z-score),[16],2.06
same,glycan array binding signal (z-score),[17],2.28
same,glycan array binding signal (z-score),[18],-0.071
same,glycan array binding signal (z-score),Gal3S6S(b1-4)GlcNAc,0.325
same,glycan array binding signal (z-score),Gal4S(b1-4)GlcNAc,-0.373
same,glycan array binding signal (z-score),Gal6S(b1-4)Glc6S,2.21
same,glycan array binding signal (z-score),Gal6S(b1-4)GlcNAc,0.037
same,glycan array binding signal (z-score),Gal6S(b1-4)GlcNAc6S,2.01
